TDP-43 yeast inh: rescues yeast growth from TDP-43 toxicity; AID 652104; TDP-43 expressing yeast growth rescue, BacTiter-Glo, 24 h; actives 1.8% (n = 410,000); Potency, µM (top dose mostly 46.1 µM), hits mostly activators; further: nearly all actives have a fitted effect of over 50% in size
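Readout is BacTiter-Glo luminescence of cell growth, so inhibitors register as activators. TDP-43-expressing yeast at OD600=0.02 in galactose medium, after raffinose pregrowth to mid-log, were incubated with compound for 24 hr at 30 deg C.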
Akt phos inh: inhibitors of Akt phosphorylation; Neuro2A IGF-stimulated pAkt S473 HTRF, 20 min; hits give low values; activity change, % for hits at 50 µM; actives 0.32% (n = 360,000); AID 651550; in the data active means activity change below about -80%; inconclusive means mostly about -51% to -80%
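Single-point screen (50 µM final compound) in Neuro2A cells stimulated 20 min with 6 nM IGF at 37 deg C. After lysis, Ser473-phosphorylated Akt read by HTRF (ex 330 nm, em 615/665 nm) as the 665/615 ratio.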
aSyn rescue: alpha-synuclein toxicity inhibition in yeast | AID 652106 | actives 0.14% (n = 370,000) | Potency, µM (highest dose often 46.1 µM), most hits filed as activators | Yeast expressing alpha-synuclein, growth rescue, BacTiter-Glo, 24 h; further: nearly all actives have a fitted effect of over 65% in size
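Screening used galactose-induced yeast with toxic alpha-synuclein levels, exposed to compound for 24 hr at 30 deg C. Cell growth, read with BacTiter-Glo luminescence, gave the measured signal.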
CCT chaperon mod: changes cytosolic chaperonin activity. purified chaperonin ATPase assay, HTRF ADP detection, 30 min. activity change, % (test concentration not listed), hits read low. actives 0.3% (n = 360,000); in the data active means activity change below about -30%
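TRiC (40 or 20 nM final, by batch activity) in 30 mM Tris pH 7.4, 100 mM KCl, 5 mM MgCl2, 1 mM DTT was treated with compound at 76 uM single dose, then 10 uM ATP, 30 min at 37 °C. ADP was read by HTRF Transcreener.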
Anesthetic bind: candidate novel general anesthetic via apoferritin binding. apoferritin/1-aminoanthracene competitive binding, fluorescence. Potency, µM (doses to about 77.5 µM), actives largely listed as inhibitors. actives 0.074% (n = 350,000). AID 485281; further: nearly all actives have a fitted effect of over 20% in size
Target sequence (P02791 2-175 limits assumed): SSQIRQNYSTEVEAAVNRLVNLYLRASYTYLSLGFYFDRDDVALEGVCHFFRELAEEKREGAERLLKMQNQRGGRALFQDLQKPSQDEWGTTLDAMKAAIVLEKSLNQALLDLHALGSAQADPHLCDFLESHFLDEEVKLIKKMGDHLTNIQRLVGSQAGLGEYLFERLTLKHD
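Read-out: endpoint 1-AMA fluorescence, excitation 380 nm and emission 535 nm, after compounds sit 10 min at room temperature with 10 uM horse-spleen apoferritin in 50% saturated 1-AMA/PBS. Values come from four-parameter Hill fits.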
Mito fusion act: mitochondrial division inhibition or fusion activation; Potency, µM (series often up to 46.1 µM), usual class: activators; S. cerevisiae fusion-defective mutant growth rescue, CellTiterGlo 48 h; actives 0.23% (n = 320,000); AID 485298; further: nearly all actives have a fitted effect of over 45% in size
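Read-out: ATP-based luminescence (CellTiterGlo, 10 min ambient) reporting growth of fusion-defective ts yeast after 48 hours at 37C on glycerol/ethanol YPEG medium in the presence of compound.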
Hits are given with their value; [ ] = another dose, or the depositor's remark. Shown are actives, neighbours in structure and some others; about 2.5% of the full set was active somewhere. Unless noted, the call rests on the fitted dose curve; in most records, active means well fitted curve in the direction sought with a large enough effect; inconclusive means small, poorly fitted or top-dose-only effect, or another doubt; inactive means no such curve, though single readings can be large; an effect the other way counts as inactive or inconclusive.

`CCC(=O)Nc1nn(C)c2nc3c(C)cccc3cc12` gave TDP-43 yeast inh inactive, Akt phos inh -113.2%, aSyn rescue inactive, CCT chaperon mod inactive, Anesthetic bind inactive and Mito fusion act inactive.
Screening CCn1c(SCc2ccc(C(=O)Nc3nccs3)cc2)nnc1-c1ccc(NC(C)=O)cc1 returned TDP-43 yeast inh inactive, Akt phos inh -107%, aSyn rescue inactive, CCT chaperon mod inactive, Anesthetic bind inactive and Mito fusion act inactive.
`COc1cc(C(=O)Nc2cc3c(cc2N2CCCCC2)n(C)c(=O)n3C)cc(OC)c1OC` gave TDP-43 yeast inh inactive, Akt phos inh inactive, aSyn rescue inactive, CCT chaperon mod inactive, Anesthetic bind inactive and Mito fusion act 13µM.
Screening COc1cccc(-c2coc3c(C)c4oc(=O)c(CCC(=O)O)c(C)c4cc23)c1 returned TDP-43 yeast inh inactive, Akt phos inh inactive, aSyn rescue inactive, CCT chaperon mod inactive, Anesthetic bind inactive and Mito fusion act inactive.
CSc1ccc(/C=C/c2ccnc3ccccc23)cc1 was read as aSyn rescue inactive.
For CC(=O)c1cc(-c2ccccc2)n(CCC(=O)Nc2cc(C)cc(C)c2)c1C the results were TDP-43 yeast inh inactive and Anesthetic bind inactive.
For CC#CC(=O)Nc1cc2c(Nc3ccc(F)c(Cl)c3)ncnc2cn1 the results were Anesthetic bind inactive.
`CCCS(=O)(=O)c1ncc(Cl)c(C(=O)N2CCN(c3ccc(OC)cc3)CC2)n1` gave TDP-43 yeast inh 14.1µM and Anesthetic bind inactive.
CCC(Sc1ncc(S(=O)(=O)c2ccc(C)cc2)c(=O)[nH]1)C(=O)Nc1cc(C)ccc1C (stereo not drawn) was read as TDP-43 yeast inh inactive, aSyn rescue inactive and Anesthetic bind inactive.
For CCCCCCCCCC[n+]1ccc(/C=C/c2ccc(N(C)C)cc2)c2ccccc21 the results were aSyn rescue inactive.
`Cc1cc(C)c2c(CC(=O)O)coc2c1` gave TDP-43 yeast inh 13µM, Akt phos inh inactive, aSyn rescue inactive, CCT chaperon mod inactive, Anesthetic bind inactive and Mito fusion act inactive.
CC(/C=N/NC(=O)c1cc(C2CC2)[nH]n1)=C\c1ccccc1 was read as TDP-43 yeast inh inactive, Akt phos inh inactive, aSyn rescue inactive, CCT chaperon mod inactive, Anesthetic bind inactive and Mito fusion act inactive.
For COc1ccc(-c2noc(-c3cccc(OC)c3OC)n2)cc1 the results were TDP-43 yeast inh inactive and Anesthetic bind inactive.
`O=C(CSc1ncc(-c2ccccc2)[nH]1)Nc1ccc(Cl)cc1` gave TDP-43 yeast inh 22.4µM and Anesthetic bind inconclusive.
COC(=O)[C@@]1(Cc2ccc(OC)cc2)[C@H]2c3cc(C(=O)N4CCCC4)n(CCc4c[nH]c5cc(F)ccc45)c3C[C@H]2CN1C(=O)c1ccccc1 was read as Anesthetic bind inactive.
For O=C(NC(=S)Nc1ccccc1N1CCCCC1)c1ccccc1 the results were TDP-43 yeast inh 11µM, Akt phos inh inactive, aSyn rescue inactive, CCT chaperon mod inactive, Anesthetic bind inconclusive and Mito fusion act inactive.
`Cc1nnc(SCC(=O)N2CCOCC2)c2ccccc12` gave TDP-43 yeast inh inactive, Akt phos inh -115%, aSyn rescue inactive, CCT chaperon mod inactive, Anesthetic bind inactive and Mito fusion act inactive.
COc1ccc(-c2nnc(NC(=O)C(C)C)o2)cc1 was read as TDP-43 yeast inh inconclusive, Akt phos inh inactive, aSyn rescue inactive, CCT chaperon mod -39, Anesthetic bind inactive and Mito fusion act inactive.
`CC(C)(C)c1ccc(S(=O)(=O)NC(=O)C2(C)CCN2C(=O)c2cccc3ccccc23)cc1` (stereo not drawn) gave TDP-43 yeast inh 20µM, Akt phos inh inactive, aSyn rescue inactive and CCT chaperon mod inactive.
Screening COC(=O)[C@]12CCCCC=C1N(Cc1ccco1)C(=O)[C@H](CC(=O)N1CCN(C(=O)c3ccco3)CC1)C2 returned TDP-43 yeast inh inactive, Akt phos inh inactive, aSyn rescue inactive and CCT chaperon mod inactive.
CS(=O)(=O)N1CCCc2cc(C(=O)Nc3cccc(C(F)(F)F)c3)ccc21 was read as TDP-43 yeast inh inactive and Anesthetic bind inactive.
Screening O=C(COc1ccc(Cl)cc1)NNC(=O)c1ccccn1 returned TDP-43 yeast inh 14.1µM, Akt phos inh inactive, aSyn rescue inconclusive, CCT chaperon mod inactive, Anesthetic bind inactive and Mito fusion act inactive.
For O=C(COc1ccc([N+](=O)[O-])cc1)NNC(=S)NC(=O)c1ccc(Br)cc1 the results were TDP-43 yeast inh inactive, Akt phos inh inactive, aSyn rescue inconclusive, CCT chaperon mod inactive, Anesthetic bind inactive and Mito fusion act inactive.
Cc1cccc(-n2cnc(C(=O)N3CCN(C)CC3)c2)n1 was read as TDP-43 yeast inh inactive, Akt phos inh inactive, aSyn rescue inactive, CCT chaperon mod inactive, Anesthetic bind inactive and Mito fusion act inactive.
For CC1CCN(C2=C(NS(=O)(=O)c3ccc(Cl)cc3)C(=O)c3ccccc3C2=O)CC1 the results were TDP-43 yeast inh inactive[0.397 µM], Akt phos inh inactive, aSyn rescue inactive, CCT chaperon mod inactive, Anesthetic bind inactive and Mito fusion act 15.8µM.
Cc1nn2c3ccccc3nc2c2ccccc12 was read as TDP-43 yeast inh 40µM, Akt phos inh inactive, aSyn rescue inactive, CCT chaperon mod inactive, Anesthetic bind inactive and Mito fusion act inactive.
Screening CC(C)NC(=S)NC(=O)c1ccc(-c2ccccc2)cc1 returned TDP-43 yeast inh 17.8µM, Akt phos inh inactive, aSyn rescue inactive, CCT chaperon mod inactive, Anesthetic bind inactive and Mito fusion act inactive.
CC(=O)c1ccc(C(=O)Nc2nnc(-c3ccc(Cl)cc3)o2)cc1 was read as TDP-43 yeast inh 10µM, Akt phos inh inactive, aSyn rescue 3.2µM, CCT chaperon mod inactive and Anesthetic bind inactive.
Screening c1ccc2[nH]c(CN3CCOCC3)nc2c1 returned TDP-43 yeast inh inactive, Akt phos inh inactive, aSyn rescue inactive, CCT chaperon mod inactive, Anesthetic bind inactive and Mito fusion act inactive.
Screening Cc1ccc([C@H]2C(C(=O)O)=CC[C@@H](c3cccc(Cl)c3)N2S(=O)(=O)c2ccc(C)cc2)cc1 returned TDP-43 yeast inh inactive, Akt phos inh inactive, aSyn rescue inactive and CCT chaperon mod inactive.
Screening Cc1ccc(N(C)C(=O)c2sc3nc4n(c(=O)c3c2C)CCCC4)cc1C returned TDP-43 yeast inh 16µM and Anesthetic bind inactive.

Screening data as filed in PubChem BioAssay.
